Our source for the growth values is PubChem BioAssay (NCI).

The panel holds about 83,000 compounds, 20% with a hit somewhere; the sample as a whole holds those more often.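 48-hour exposure, single concentration, 96-well plates; percent growth endpoint where 0 means no net growth. Active: below 10.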 Unmarked numbers belong to inactive results. Activity calls are given as the source filed them.

Test in all cases: NCI-60 one-dose screen, 48 h (100 = growth as untreated, 0 = no growth, -100 = all killed)
Holding throughout (settings): 10 µM unless noted

For assay [1], the system named is SR leukemia.
Assay [2] relates to RPMI-8226 leukemia.
For assay [3], the system named is OVCAR-8 ovarian.
For assay [4], the system named is OVCAR-5 ovarian.
For assay [5], the system named is OVCAR-4 ovarian.
The subject of assay [6] is SK-OV-3 ovarian.
In assay [7] the test system is IGROV1 ovarian.
In assay [8] the test system is OVCAR-3 ovarian.
Assay [9] has as its system HS 578T breast.
The test system of assay [10] is NCI/ADR-RES ovarian.
Assay [11] deals with T-47D breast.
Assay [12] concerns BT-549 breast.
In assay [13] the test system is MDA-MB-435 melanoma.
The test system of assay [14] is SW-620 colon.
Assay [15] concerns MCF7 breast.
Assay [16] concerns HCT-116 colon.
In assay [17] the test system is HCC-2998 colon.
The subject of assay [18] is KM12 colon.

Consider `CN=S(=O)(NC(=O)c1ccc(Cl)cc1Cl)c1ccc(Br)s1` (centres undefined), for which the growth in assay [1] is 94.3%; in assay [2], 98%; in [3], 97.6%; in [4], 95.3%; in assay [5], 103%; in assay [6] it was 111%. Besides, the growth in assay [7] is 101%; in [8], 109%; in assay [9] it was 97.8%; in assay [10], 99.3%; in [11], 95.8%; in assay [12] it was 103%. Further, the growth in [13] is 97.6%; in assay [14], 98.8%; in [15] it was 101%; in assay [16] it was 102%; in assay [17], 111%; in assay [18], 110%.

Consider `CCN(CC)CCCNc1nc(C)cc(Nc2ccc3nc(C)cc(N)c3c2)n1`, for which the growth in assay [1] was 110%; in [2], 102%; in [3], 106%; in assay [4], 102%; in [5] it was 116%; in [6], 89.9%. Moreover, the growth was 97.8% in assay [7]; 106% in assay [8]; 109% in [9]; 101% in assay [10]; 92.2% in assay [11]; 84.9% in [12]. The growth in assay [13] is 103%; in [14], 117%; in assay [15] it was 92.8%; in assay [16], 93%; in assay [17] it was 97.6%; in assay [18], 101%.

Take `CC(C)(C)OC(=O)N[C@@H](Cc1ccccc1)C(=O)N(Cc1ccccc1)C1(C(=O)NCc2ccccc2)CCN(Cc2ccccc2)CC1`: the growth in assay [1] is -0.167% (active); in assay [2], 22.8%; in [3], 22.6%; in assay [4], 31.1%; in assay [5], 24.2%; in [6], 69.9%. The growth in assay [7] was 59.1%; in assay [8] it was 48.5%; in [9] it was 71.5%; in assay [10], 12.1%; in [11] it was 38%; in assay [12], 71%. Moreover, the growth was 41% in [13]; 22.9% in assay [14]; 25.2% in assay [15]; 20.9% in assay [16]; 47% in [17]; 18.7% in assay [18].

Take `CCN(CC)CCC(=O)c1cccc2ccccc12`: the growth was 53.4% in assay [1]; 44.4% in assay [2]; 104% in assay [3]; 98.3% in [4]; 119% in [5]; 121% in [6]. The growth in assay [7] is 101%; in assay [8], 113%; in [9] it was 101%; in assay [10], 104%; in assay [11], 85.1%; in assay [12], 110%. The growth in assay [13] was 108%; in [14] it was 104%; in [15] it was 63.9%; in assay [16], 109%; in assay [17], 97.1%; in assay [18], 103%.

Take `COc1cc(-c2n[nH]nc2-c2ccc3c(c2)OCCO3)cc(OC)c1OC`: the growth was 9.29% (active) in assay [1]; 0.653% (active) in assay [2]; 9.51% (active) in [3]; 11.7% in assay [4]; 34.8% in assay [5]; 3.32% (active) in assay [6]. Also, the growth is 21.9% in assay [7]; -33.9% (active) in assay [8]; 12.7% in assay [9]; 2.71% (active) in [10]; 40.5% in assay [11]; 12% in assay [12]. Further, the growth was -11.4% (active) in assay [13]; 19.4% in [14]; 9.04% (active) in assay [15]; 8.07% (active) in assay [16]; 10.1% in [17]; 9.43% (active) in [18].

As for `Cc1nc(Nc2cccnc2)sc1C(=O)/C=C/c1ccc(Cl)cc1`, the growth in assay [1] was 6.11% (active); in [2], -4.94% (active); in assay [3], 14.9%; in assay [4], 37.3%; in [5] it was 82.4%; in assay [6], 81.3%. Further, the growth in assay [7] was 14.9%; in [8], 7.38% (active); in assay [9] it was 98.9%; in [10], 35.4%; in [11], 24.8%; in assay [12], 15.2%. Further, the growth in [13] is 5.05% (active); in [14], 6.92% (active); in assay [15] it was 13.2%; in assay [16], 26.8%; in [17], 84.8%; in [18], 12.9%.

`COc1ccc(NC(=O)c2cc3ccccc3nc2Nc2cc(OC)c(OC)c(OC)c2)cc1`: the growth in [1] is 56.6%; in [2], 35.5%; in assay [3], 41.9%; in [4], 92.4%; in assay [5] it was 58.1%; in assay [6], 91.7%. Moreover, the growth in assay [7] is 87%; in assay [8], 48%; in [9] it was 79%; in [10], 43.2%; in assay [11], 27.1%; in [12], 52.8%. Further, the growth in assay [13] was 63.9%; in [14], 75.1%; in assay [15] it was 39.4%; in [16], 48.2%; in assay [17] it was 89%; in assay [18], 37.9%.

`COc1ccc(C(=O)/C=C/c2cccc([N+](=O)[O-])c2)c(OC)c1`: the growth was 4.78% (active) in [1]; -16.8% (active) in assay [2]; 18.2% in [3]; 41.9% in assay [4]; 26.6% in assay [5]; 77% in assay [6]. For the same molecule, the growth in assay [7] is 7% (active); in assay [8], 18.6%; in assay [9], 74.6%; in assay [10] it was 11.2%; in [11], 26.6%; in assay [12], 4.85% (active). The growth in [13] was 15.2%; in assay [14], -67.4% (active); in [15] it was 7.98% (active); in assay [16], -80.1% (active); in [17], 36.6%; in assay [18] it was 13.2%.
